SMILES strings stand for the structures. Calls of active or inactive are those of the source. Unless noted, how the calls were made is not given here.

A short description of assay [1]: compound effects on lung adenocarcinoma cell viability – A549, calcein-AM fluorescence, 48 h, basal, profiling panel (AID 1162). Further: test concentration not given here. As to conditions: higher = more signal.
The nature of assay [2]: compound effects on differentiated 3T3-L1 adipocyte viability – cell-based, 3T3-L1 adipocytes, calcein-AM fluorescence, 48 h, basal, profiling panel (AID 1163). Further: test concentration not given here. As to conditions: 3T3-L1 adipocytes viability, higher = more signal.
Assay [3] in a line: compound effects on hepatocellular carcinoma cell viability – HepG2, calcein-AM fluorescence, 48 h, basal, profiling panel (AID 1164). Further: test concentration not given here. As to conditions: higher = more signal.
A short description of assay [4]: compound effects on multiple myeloma cell viability – MM1S, calcein-AM fluorescence, 48 h, basal, profiling panel (AID 1165). Further: test concentration not given here. Conditions: higher = more signal.
Assay [5] in a line: calcein-AM signal in unstimulated myeloma cells – cell-based, calcein-AM fluorescence, 48 h, PK04 Diversity Set, profiling panel (AID 1166).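 Further: cells grown under basal conditions without added stimulus; test concentration not given here.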 As to conditions: RPMI8226 myeloma viability, higher = more signal.
Assay [6] in a line: JC-1 mitochondrial signal, unstimulated HepG2 cells – cell-based, JC-1 fluorescence, 24 h, 100 nL compound, profiling panel (AID 1167). Further: test concentration not given here. As to conditions: HepG2 mitochondrial potential, higher = more signal.
Assay [7] in a line: JC-1 mitochondrial signal, unstimulated adipocytes – cell-based, JC-1 fluorescence, 3T3-L1 adipocytes, 24 h, 100 nL compound, profiling panel (AID 1168). Further: test concentration not given here. Conditions: JC-1 mitochondrial fluorescence, higher = more signal, called active from +8 up or from −8 down.
A short description of assay [8]: JC-1 mitochondrial signal, unstimulated myeloma cells – cell-based, JC-1 fluorescence, RPMI8226, 24 h, 100 nL compound, profiling panel (AID 1169). Further: test concentration not given here. As to conditions: JC-1 mitochondrial potential fluorescence, higher = more signal.
A short description of assay [9]: JC-1 mitochondrial signal, unstimulated MM1S myeloma – cell-based, JC-1 fluorescence, 24 h, 100 nL compound, profiling panel (AID 1170). Further: test concentration not given here. Conditions: MM1S mitochondrial potential, higher = more signal.
Assay [10] can be described thus: resazurin metabolic signal in A549 cells – cell-based, resazurin fluorescence, 24 h, PK04 Diversity Set, profiling panel (AID 1171). Further: test concentration not given here. As to conditions: A549 viability, higher = more signal, called active from +8 up or from −8 down. A general note: Resazurin is reduced to fluorescent resorufin, in cell work by metabolically active cells.
Assay [11] in a line: resazurin metabolic signal in HepG2 cells – cell-based, resazurin fluorescence, 24 h, PK04 Diversity Set, profiling panel (AID 1172). Further: test concentration not given here. Conditions: HepG2 viability, higher = more signal.
Assay [12] can be described thus: budding yeast growth changes without added modifier – OD600, strain BY4716, 24 h, basal condition, primary screen (AID 1173). As to conditions: S. cerevisiae BY4716 growth, OD600, 24 h; higher = more signal, called active from +8 up or from −8 down.
The nature of assay [13]: viability profiling in MM1S myeloma cells – cell-based, resazurin fluorescence, basal, 24 h, PK04 Diversity Set, profiling panel (AID 1174). Further: test concentration not given here. Conditions: higher = more signal, called active from +8 up or from −8 down.
For assay [14], the target named is Dihydroorotate dehydrogenase (quinone), mitochondrial (Plasmodium falciparum (isolate 3D7)) (UniProt Q08210). The experiment in a line: inhibition of P. falciparum DHODH – biochemical, C-terminal His tag, absorbance 600 nm, primary screen (AID 1175).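 Further: recombinant parasite enzyme with a five histidine tag at its C terminus; test concentration not given here.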 Conditions: PfDHODH enzyme, DCIP absorbance 600 nm; higher = more signal, called active from +8 up or from −8 down.
Chain of Dihydroorotate dehydrogenase (quinone), mitochondrial (Plasmodium falciparum (isolate 3D7)) (Q08210 whole entry, looked up): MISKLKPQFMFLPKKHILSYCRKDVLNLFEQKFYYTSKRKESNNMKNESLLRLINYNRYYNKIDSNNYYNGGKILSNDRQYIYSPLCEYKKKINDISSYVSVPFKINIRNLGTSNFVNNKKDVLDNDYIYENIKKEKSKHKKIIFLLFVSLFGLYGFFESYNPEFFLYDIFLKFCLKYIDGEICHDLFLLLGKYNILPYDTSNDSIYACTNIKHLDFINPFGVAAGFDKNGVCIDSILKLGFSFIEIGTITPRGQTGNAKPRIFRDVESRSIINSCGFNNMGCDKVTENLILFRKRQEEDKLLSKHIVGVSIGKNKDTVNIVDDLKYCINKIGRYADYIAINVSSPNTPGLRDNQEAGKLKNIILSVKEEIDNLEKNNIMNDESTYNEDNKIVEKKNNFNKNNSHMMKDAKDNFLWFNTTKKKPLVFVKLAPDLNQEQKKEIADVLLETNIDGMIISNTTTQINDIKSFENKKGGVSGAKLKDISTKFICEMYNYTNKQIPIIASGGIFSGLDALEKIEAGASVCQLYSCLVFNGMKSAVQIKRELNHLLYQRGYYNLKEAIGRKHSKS

Assay [15] can be described thus: inhibition of PAO1 biofilm formation – strain PAO1, LB-PBS medium, absorbance 600 nm, primary screen (AID 1176). Further: test concentration not given here. Conditions: P. aeruginosa PAO1 growth/biofilm, A600, 12 h; higher = more signal.
Assay [16] can be described thus: growth modulation of vineyard yeast isolate – strain RM11-1a, OD600, basal, 24 h, primary screen (AID 1177).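 Further: cultures grown under basal conditions with no added stressor; test concentration not given here.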 As to conditions: S. cerevisiae RM11-1a growth, OD600, 24 h; higher = more signal, called active from +8 up or from −8 down.
Assay [17] can be described thus: growth of efflux-deficient E. coli DRC39 – strain DRC39, OD650, 24 h, E. coli filamentation inducers, primary screen (AID 1178).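 Further: growth measured as culture turbidity by optical density at 650 nm; test concentration not given here.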 As to conditions: E. coli DRC39 acrAB, higher = more signal, called active from +8 up or from −8 down.
Assay [18] can be described thus: growth of efflux-deficient E. coli DRC39 – strain DRC39, OD650, 48 h, E. coli filamentation inducers, primary screen (AID 1179).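 Further: screen aims at cell division blockers that make cells filament.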 As to conditions: E. coli DRC39 delta-acrAB growth, higher = more signal, called active from +8 up or from −8 down.
A short description of assay [19]: viability profiling in RPMI8226 myeloma cells – cell-based, resazurin fluorescence, basal, 24 h, PK04 Diversity Set, profiling panel (AID 1180).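 Further: RPMI8826 multiple myeloma cell line at 5000 cells per well; test concentration not given here.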 Conditions: higher = more signal.
The target of assay [20] is E3 ubiquitin-protein ligase XIAP (Homo sapiens) (UniProt P98170). The experiment in a line: small molecules binding XIAP protein – biophysical, small-molecule microarray, fluorescence 635 nm, primary screen (AID 1181).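 Further: score merges 667 nm emission and signal to noise over triplicate slides.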 As to conditions: higher = more signal.
Chain of E3 ubiquitin-protein ligase XIAP (Homo sapiens) (P98170 whole entry, looked up): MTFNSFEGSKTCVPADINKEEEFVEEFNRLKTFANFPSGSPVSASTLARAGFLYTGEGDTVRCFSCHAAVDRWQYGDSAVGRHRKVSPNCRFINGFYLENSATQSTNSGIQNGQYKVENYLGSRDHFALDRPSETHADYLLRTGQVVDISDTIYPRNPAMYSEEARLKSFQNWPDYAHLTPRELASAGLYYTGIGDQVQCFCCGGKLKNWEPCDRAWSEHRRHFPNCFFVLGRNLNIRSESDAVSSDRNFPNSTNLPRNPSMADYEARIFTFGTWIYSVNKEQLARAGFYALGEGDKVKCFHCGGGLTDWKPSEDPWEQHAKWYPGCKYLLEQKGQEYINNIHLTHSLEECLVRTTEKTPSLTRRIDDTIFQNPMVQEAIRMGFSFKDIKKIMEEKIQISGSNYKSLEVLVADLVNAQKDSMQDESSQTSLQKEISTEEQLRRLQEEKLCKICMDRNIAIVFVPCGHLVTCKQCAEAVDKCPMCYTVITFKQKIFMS

For the molecule `CN(C)CCCCNC(=O)[C@H]1C[C@H]2C(=O)N[C@@H](CCCCN(C)C)C(=O)N2[C@H]1c1ccc(O)cc1`, the z-score in assay [1] is 0.897; in assay [2] it was 0.613; in assay [3] it was 0.218; in assay [4] it was 0.428; in assay [5], 1.26; in [6], 0.754. The z-score in assay [7] is 0.903 (inactive); in assay [8], -0.623; in assay [9] it was -0.379; in assay [10] it was 1.2 (inactive); in assay [11], 0.828; in assay [12], -1.95 (inactive). In addition, the z-score in assay [13] is 0.419 (inactive); in [15], 0.655 (inactive); in assay [16], -1.52 (inactive); in assay [17], 1.12 (inactive); in [18] it was 1.67 (inactive); in assay [19], 1.82. Further, the figures for the composite z-score in assay [14] and in [20] were 0.245 (inactive) and -0.127, respectively.

With `CN1C(=O)C2C=CC(C(O)c3ccc([N+](=O)[O-])cc3)N(Nc3ccccc3)C2C1=O` (stereo not given), the z-score was -1.06 in assay [1]; -1.33 in assay [2]; -0.581 in assay [3]; 0.13 in [4]; -0.772 in [5]; -1.05 in [6]. The z-score in [7] was -1.92 (inactive); in [8] it was -0.199; in [9], -0.522; in assay [10] it was -1.36 (inactive); in [11] it was -1.83; in assay [12], -1.21 (inactive). The z-score in assay [13] was -1.03 (inactive); in [15] it was 1.1 (inactive); in assay [16], 0.114 (inactive); in [17], -0.987 (inactive); in [18] it was -1.16 (inactive); in assay [19], -1.44. Moreover, the values for the composite z-score in assay [14] and in assay [20] were 0.003 (inactive) and -0.0476, respectively.

Regarding `CN1C(=O)C2C=CC(C(O)c3ccc(I)cc3)N(N(c3ccccc3)c3ccccc3)C2C1=O` (stereo not given), the z-score in assay [1] was -0.62; in assay [2], -1.15; in assay [3] it was -0.0518; in assay [4], -0.0182; in assay [5], -0.726; in assay [6] it was -0.994. For the same molecule, the z-score in assay [7] was -1.67 (inactive); in assay [8], -0.251; in assay [9], -0.752; in assay [10], -0.614 (inactive); in assay [11] it was -0.476; in assay [12] it was 0.943 (inactive). The z-score in assay [13] is -0.788 (inactive); in assay [15], 0.944 (inactive); in assay [16], 0.67 (inactive); in assay [17], -1.36 (inactive); in assay [18] it was -0.105 (inactive); in [19], -1.1. Further, the values for the composite z-score in assay [14] and in [20] were 0.0495 (inactive) and 0.95, respectively.

On to `COC(=O)[C@@]1(Cc2ccc(OC)cc2)[C@@H]2[C@@H](CC(=O)[C@H]2CC(=O)C(=O)N(C)C)CN1C(=O)c1ccccc1`, for which the z-score was -1.45 in assay [1]; -0.18 in [2]; -0.923 in [3]; -2.24 in assay [4]; -4.62 in assay [5]; 1.1 in assay [6]. Moreover, the z-score in assay [7] is -0.169 (inactive); in [8], -0.735; in [9], -2.16; in [10] it was -2.28 (inactive); in assay [11], -0.54; in assay [12], 1.05 (inactive). In addition, the z-score in assay [13] was -2.89 (inactive); in assay [15] it was 1.02 (inactive); in assay [16] it was 0.415 (inactive); in [17], 0.243 (inactive); in assay [18] it was 0.358 (inactive); in [19], -4.19. Also, the composite z-score in [14] was -0.284 (inactive); in [20] it was 0.489.

As for `COc1ccc([Si](C)(C)[C@H]2[C@H](CC(=O)N3CCC[C@H]3CO)O[C@@]3(C(=O)N(Cc4cccc(N5CCCCC5=O)c4)c4ccccc43)[C@@H]2C)cc1`, the z-score is 0.239 in [1]; 0.112 in assay [2]; -0.134 in [3]; -2.65 in assay [4]; -3.15 in assay [5]; 2.8 in [6]. The z-score in assay [7] is 0.0592 (inactive); in assay [8], -0.893; in assay [9] it was 0.286; in assay [10], 0.423 (inactive); in assay [11], 0.276; in [12] it was -0.953 (inactive). Further, the z-score in assay [13] was -0.0453 (inactive); in [15], -0.234 (inactive); in assay [16], 0.64 (inactive); in assay [17], 0.957 (inactive); in [18] it was 0.965 (inactive); in [19] it was -0.185. Besides, the composite z-score in assay [14] was -3.28 (inactive); in [20] it was -0.0126.

As to `O=C(NC1CC1)[C@@H]1c2ccccc2C(=O)N(C2CCCCC2)[C@H]1c1ccc(CO)cc1`, the z-score in [1] is 1.35; in assay [2], -0.27; in [3], 1.12; in assay [4], -0.856; in assay [5], -0.591; in [6] it was 1.38. The z-score is -0.724 (inactive) in assay [7]; 0.512 in assay [8]; -0.256 in assay [9]; 0.0989 (inactive) in assay [10]; -0.358 in assay [11]; 0.678 (inactive) in assay [12]. The z-score in assay [13] was -1.27 (inactive); in [15], 0.292 (inactive); in assay [16], -0.456 (inactive); in assay [17] it was -0.185 (inactive); in assay [18] it was 0.138 (inactive); in [19], -0.166. Moreover, the values for the composite z-score in assay [14] and in assay [20] were -0.245 (inactive) and -0.323, respectively.

In the case of `C=C(C(=O)CC[C@@H](OC(=O)c1ccccc1-c1ccccc1C(=O)O)c1cccc(OCCO)c1)C(C)C`, the z-score is 0.811 in assay [1]; 0.647 in assay [2]; -0.474 in assay [3]; -0.305 in assay [4]; -0.637 in assay [5]; -1.12 in [6]. The z-score is 1.01 (inactive) in assay [7]; -0.143 in assay [8]; 0.0602 in assay [9]; 1.33 (inactive) in assay [10]; 0.821 in assay [11]; -1.96 (inactive) in [12]. The z-score in [13] was 1 (inactive); in [15] it was 0.661 (inactive); in [16] it was -0.364 (inactive); in assay [17], 0.546 (inactive); in [18], 0.332 (inactive); in assay [19] it was 1.82. The composite z-score in [14] is -1.26 (inactive); in [20], 0.112.

With `CC[C@@H](O[Si](C#C[Si](C(C)C)(C(C)C)C(C)C)(C(C)C)C(C)C)c1cn([C@H](CO)Cc2ccccc2)nn1`, the z-score was -0.28 in assay [1]; -1.04 in assay [2]; 0.928 in assay [3]; 0.297 in assay [4]; 0.944 in assay [5]; 0.74 in assay [6]. Also, the z-score was -0.123 (inactive) in assay [7]; -0.0761 in assay [8]; -0.757 in assay [9]; 0.194 (inactive) in assay [10]; 1.03 in [11]; 1.79 (inactive) in assay [12]. Besides, the z-score is 0.604 (inactive) in assay [13]; 0.183 (inactive) in assay [15]; 0.959 (inactive) in [16]; -0.316 (inactive) in [17]; 0.413 (inactive) in assay [18]; 1.24 in assay [19]. Besides, the composite z-score was -0.572 (inactive) in [14] and -0.207 in assay [20].

For `O=C1O[C@H](c2ccccc2)[C@H](c2ccccc2)N2[C@H]1[C@@H](C(=O)N1CCN(c3ncccn3)CC1)[C@]1(C(=O)Nc3ccc(C#CC4(O)CCCCCC4)cc31)[C@H]2c1ccc(O)cc1`, the z-score in assay [1] was 1.84; in [2], 0.783; in assay [3], 1.58; in assay [4], 0.0827; in assay [5], -0.153; in assay [6], -0.553. For the same molecule, the z-score was -0.166 (inactive) in assay [7]; -0.259 in [8]; 0.18 in assay [9]; 1.17 (inactive) in assay [10]; 0.596 in assay [11]; -0.436 (inactive) in [12]. In addition, the z-score in [13] was 0.776 (inactive); in assay [15], 1.05 (inactive); in assay [16], 1.82 (inactive); in [17] it was 0.851 (inactive); in [18], 1.31 (inactive); in assay [19], 0.995. In addition, the composite z-score in [14] is 0.0991 (inactive); in assay [20], -0.0663.

The record behind these values is PubChem BioAssay.
